Assay results from ChEMBL document CHEMBL4513216, “Probing the Open Global Health Chemical Diversity Library for Multistage-Active Starting Points for Next-Generation Antimalarials” (ACS Infect Dis, 2020).
The campaign covered roughly 68,000 compounds. About 2,700 (4%) showed an effect of 50% or more. Shown is part of a subset that was picked to be rich in strong results.

Each compound was assayed on Plasmodium berghei (assay: Screen against P. berghei liver stage (PbLuc), transformed with Luciferase, at 2uM). Conditions: tested at 2 uM.
Assay type: functional, HepG2

SMILES	INHIBITION
O=C(c1ccco1)N1CCCC2(CN(Cc3ccsc3)CCO2)C1 (stereo not given)	-26.14%
CN(CCn1cccn1)S(=O)(=O)c1cccc(F)c1C#N	-2.19%
COc1ccccc1NC(=O)c1[nH]nc(C(C)C)c1Br	-2.93%
COc1ccccc1CC(=O)NC1CCCc2cn[nH]c21 (stereo not given)	-1.29%
N#Cc1ccccc1N1CCCN(C(=O)NCc2cc[nH]n2)CC1	-13.24%
O=c1c2cccc(F)c2ncn1CCN1CCOCC1	25.37%
O=C(NCC1Cn2nnc(-c3ccsc3)c2CO1)c1ccc[nH]1 (stereo not given)	34.16%
Cc1nc(-c2c(-c3ccccc3)ncn2CCCN2CCOCC2)c[nH]1	64.9%
Cc1cnn(C2CCCN(C(=O)c3ccc(N(C)C)nn3)C2)c1 (stereo not given)	69.41%
COCC(=O)N1CCN(S(=O)(=O)c2cccs2)[C@H]2CS(=O)(=O)C[C@H]21	18.77%
COCc1cc(CNC(=O)c2c(O)cccc2O)n[nH]1	30.93%
Fc1ccccc1-c1nnn(CCCc2nn[nH]n2)n1	-1.29%
CCc1[nH]ncc1C(=O)N1CCCC(n2nc(C)nc2C)C1 (stereo not given)	54.85%
O=C(CCCc1ccccn1)NCC(O)c1c(F)cccc1F (stereo not given)	17.98%
Cc1cc(NS(=O)(=O)c2cccs2)ccc1-n1cccc1C(=O)O	50.17%
O=S(=O)(CC1CC1)c1ncc(CN2CCSCC2)n1CC1CCCO1 (stereo not given)	65.76%
c1ccc(C[C@H]2CN(C3CCOCC3)CC[C@H]2OCC2CC2)cc1	-22.32%
CCc1nc(CN2CCCN(c3ncnc4sccc34)CC2)no1	37.75%
N#Cc1ccc(N2CCCN(CC(=O)N3CCOCC3)CC2)cc1	-45.9%
COCc1csc(NC(=O)NCc2ccccn2)n1	-4.91%
Cc1cnn(CC2CCCN2C(=O)c2ccccc2-n2cccn2)c1 (stereo not given)	76.38%
CCc1cnc(CN(C)C2CCN(CCc3cccs3)C2)o1 (stereo not given)	66.97%
CC(Cc1ccccc1F)C(=O)Nc1ccc(OCCC(N)=O)cc1 (stereo not given)	-11.88%
CCC(C)N(CCOC)Cc1nc2c(cnn2C)c(=O)[nH]1 (stereo not given)	29.19%
CCN(CC)S(=O)(=O)N1CC[C@H](c2ccccc2)[C@H]2NCCCC[C@H]21	39.99%
COc1cc(N2C[C@@H](C)[C@](O)(C3CC3)C2)ncn1	18.38%
COCC(C)(O)CNC(=O)c1cc(-c2cc(OC)ccc2OC)nn1C (stereo not given)	10.91%

SMILES	INHIBITION
CCOC(=O)c1n[nH]cc1CN1CCCC(N(C)Cc2ccccc2)C1 (stereo not given)	52.3%
O=C(c1cscn1)N1CCC2(CCN(Cc3nccs3)C2)CC1	-14.66%
CN1CCN(Cc2nnc(C3CCN(CC4CC4)CC3)n2C)CC1	-0.04%
COc1c(CNCc2ccc(C(=O)N(C)C)cc2)c(C)nn1C	-11.71%
Cc1cc(C)n(CC2CCCCN2CC(=O)NC2CCOCC2)n1 (stereo not given)	27.5%
CCSC1(CNc2ncc(Br)cn2)CCOCC1	13.53%
NC1CCCCN(Cc2cc(-c3ccccc3OC(F)(F)F)no2)C1 (stereo not given)	28.63%
Cc1cc(N2CCC(O)(CN(C)C(=O)CCN)CC2)c2cnccc2n1	57.47%
CCc1nc(N)nc(N2CCCC3(CCN(C)CC3)CC2)c1C	-17.39%
C[C@H](c1ccc(F)cc1)n1c(C2CCC2)n[nH]c1=O	38.67%
CC(C)c1noc(-c2ccc(NCCCN3CCCC(O)C3)nc2)n1 (stereo not given)	22.57%
CN(C)Cc1nnc2n1CCCN(C(=O)c1c[nH]cn1)C2	-51.91%
Cc1cc(C)n(CC2CN(CCOc3ccc(C#N)cc3)CCO2)n1 (stereo not given)	13.24%
CC(=O)N1CCC2(CCCN(S(=O)(=O)c3ccc(F)cc3)C2)C1 (stereo not given)	-8.04%
CCC(NC(=O)c1cnc(N(C)C)nc1C)c1ccc(S(C)(=O)=O)cc1 (stereo not given)	70.81%
CCCN1CCN(C(=O)c2ccc3ccccc3n2)[C@H]2CS(=O)(=O)C[C@H]21	57.21%
O=C(CC[C@@H]1CCCN2CCCC[C@H]12)NCCc1nc(O)cc(O)n1	51.77%
Cc1nccn1C1CCCN(C(=O)c2ccc3c(c2)CCC3)C1 (stereo not given)	-33.61%
CS(=O)(=O)Cc1nc(CN2CCOc3ccccc3C2)cs1	33.9%
c1ccc(CN2CCCC(c3nccnc3-n3ccnc3)C2)cc1 (stereo not given)	22.66%
Cc1ccc(Cn2nc(C)c3c(C(=O)O)c(Cl)c(C4CC4)nc32)cc1	26.11%
COCc1nnc(C(=O)N2CCC(N3CCCCC3)CC2)o1	57.89%
CN(C)Cc1nnc(C2CCCN(Cc3ccc(Cl)s3)C2)n1C (stereo not given)	7.64%
Cc1cc(C(=O)N2C[C@@H]3C(CN(C)CCc4ccccn4)[C@@H]3C2)c(C)o1 (stereo not given in full)	33.7%
NCC1CN(C(=O)c2cccc(-n3cccn3)c2)CCO1 (stereo not given)	45.82%
CC(C)(NCCCOc1ccc(C#N)cc1)c1nccs1	9.27%
COCCN1CCCC(CCCc2ccccn2)(C(N)=O)C1 (stereo not given)	55.74%

SMILES	INHIBITION
Cc1cnn(CCC(=O)N2CCCN(c3ncccc3C#N)CC2)c1	-2.7%
Cc1ccc(S(=O)(=O)N2CCC(Oc3cccnn3)CC2)c(C)c1	71.06%
Cc1cnc(N)c(C(=O)C2CCN(C(=O)c3cnc(C)cn3)CC2)c1	25.72%
COc1cc(N2C[C@@H]3COC[C@@H](Cc4nnc(C)o4)[C@@H]3C2)ncn1	21.27%
CN(C)c1nccc(C2CCCN(C(=O)CO)C2)n1 (stereo not given)	1.13%
Cn1cnc(S(=O)(=O)NCC2(O)CCOc3ccccc32)c1 (stereo not given)	45.19%
CCOCC1CN(c2ncc(F)cn2)Cc2cn(CC)nc21 (stereo not given)	-10.78%
COc1cn(-c2ccccc2)nc1C(=O)NCCN1CCCC(C)C1 (stereo not given)	66.2%
Cc1ncsc1C(=O)N1CCN(Cc2ccccc2)CC1C (stereo not given)	-12.06%
CCc1nc(CN(C(C)=O)C2CCN(CCc3cnn(C)c3)C2)no1 (stereo not given)	-10.66%
Cc1ccc(CN2CCC3(CC2)NC(=O)CC3c2ccccc2)s1 (stereo not given)	57.85%
COc1cc(CN2CCC3(CC2)[C@H](O)C[C@@H]3OCCO)ccc1F	-6.64%
COc1cccc(-c2noc(C3CCN(Cc4ccccc4F)C3)n2)c1 (stereo not given)	35.56%
CC1CNC(=O)CCN1Cc1cc(O)c2cccc(F)c2n1 (stereo not given)	18.31%
CN(CC(=O)NC(C)(C)C)Cc1nc(-c2ccccc2)c[nH]1	-20.91%
O=C(NCc1cn2cccnc2n1)C1CC(=O)N(Cc2cccnc2)C1 (stereo not given)	-23.46%
CC(c1ccccc1)N(C)C(=O)CN1CCCc2cc(F)cc(F)c21 (stereo not given)	27.52%
COCC(O)CN(C)C(=O)NC1CCN(Cc2ccccn2)CC1 (stereo not given)	54.85%
CCCc1nc(N2CCCN(c3ncccn3)CC2)c2cnn(C)c2n1	17.73%
CSCc1noc(CN2CCC3(CC2)CC(=O)N(CC(C)C)C3)n1	10.61%
CC(C)c1ccc(CCC(=O)N(C)C2CCN(C)C2=O)cc1 (stereo not given)	71.91%
c1ccc(-c2ccc(C3CNCCO3)nc2)cc1 (stereo not given)	36.92%
CC(C)N1CC[C@H](c2nc3ccc(C(F)(F)F)cc3[nH]2)C1	4%
Cc1noc(C)c1CN1CCOC2(CCCN(c3nncs3)C2)C1 (stereo not given)	31.96%
NC(=O)NC1CCN(Cc2ccc3c(c2)CCC3)CC1	30.42%
c1cc(-c2cscn2)cc(N2CCC(NCCc3cccs3)CC2)c1	-15.42%
COC(=O)c1ccc(C(=O)NCc2ccc(Br)cc2)cn1	38.67%

SMILES	INHIBITION
CCS(=O)(=O)c1ccccc1N1CCC(NC2CCCC2)CC1	27.47%
CC(C)C(=O)N1CCc2onc(C(=O)NCCN(C)C)c2C1	11.37%
CCn1ccc2cc(NC(=O)CC3CCCO3)ccc21 (stereo not given)	-73.93%
NC(=O)CCOc1ccc(NC(=O)c2ccccc2OC(F)F)cc1	58.14%
CC(c1ccccn1)N(C)C(=O)NCCn1c(=O)oc2ccccc21 (stereo not given)	40.4%
CN1C[C@H]2CC[C@@H](C1)N(Cc1ccccc1OCCN1CCOCC1)C2	32.1%
CCOc1cccnc1C(=O)N1CC=C(c2ccc(O)cc2)CC1	7.46%
Cc1ccoc1C1=NNC(=CN2CCCC(Cn3cncn3)C2)O1 (stereo not given)	3.9%
O=C(c1cc(C2CC2)[nH]n1)N1CCN(Cc2ccccc2)CC1	5.52%
Cc1nc(C2CCCN2C(=O)Cc2ccc3c(c2)OCO3)nc(O)c1C (stereo not given)	22.39%
CCn1cnnc1C1CCN(C(=O)c2ccccc2OC)CC1	-45.23%
Cc1ccc(NC2CCN(C(=O)COCC3CC3)CC2)nn1	15.28%
CCn1cc(CNc2ccc(F)c(N3CCCS3(=O)=O)c2)cn1	67.51%
CCCc1nnc(C(=O)N(C)Cc2cnc3ccccn23)o1	-2.89%
Cc1cc(C)cc(OCC(=O)N2CCC2)c1	16.8%
CN1CCN(C=C2N=C(c3cc(-c4ccc(F)cc4)n[nH]3)ON2)CC1	22.39%
CC(=O)N1CCCC1C(=O)NCCOc1cccc(F)c1 (stereo not given)	16.25%
Cc1nc(C)n(CC2CCCN2CC(=O)Nc2cc(C(C)C)no2)n1 (stereo not given)	35.42%
CCC1CCCCN1C(=O)c1ccnc(N(C)C)c1 (stereo not given)	16.84%
COc1c(C2CCCN2C(=O)c2sc(C)nc2C)c(C)nn1C (stereo not given)	-37.68%
Fc1ccccc1Sc1ccccc1CNC1=NCCN1	-39.75%
Fc1ccccc1CN1CCCN(c2ccc3cc[nH]c3n2)CC1	-1.87%
O=C(NCC1CCOC1)c1csc(-c2cccc(Cl)c2)n1 (stereo not given)	25.74%
CCc1nccn1C1CCCN(C(=O)c2cnn3ccc(C)nc23)C1 (stereo not given)	-14.3%
